Reference: PubChem BioAssay (Tox21)
Inconclusive results are not listed. The source made the active and inactive calls. Unless noted, calls come from the whole dose curve; as a rule, active = well fitted curve in the direction sought with a large enough effect in the repeat runs; inconclusive = weak or mixed curves; inactive = no such curve, though single readings can be large; an effect the other way counts as inactive or inconclusive.

Assays:
[1] = qHTS assay to identify small molecule agonists of the vitamin D receptor (VDR) signaling pathway - cell viability counter screen (AID 743224); note: % is set by controls: 0 for no effect and ±100 for the full control effect; nearly all actives have a fitted effect of over 50% in size
How it was run: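 Plated VDR-bla cells (4 h, 37C) received compound, incubated 16 h, then LiveBLAzer substrate 2 h RT; CellTiter-Glo added afterwards, luminescence read at 30 min.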

[2] = qHTS assay to identify small molecule agonists of the NFkB signaling pathway (AID 1159509; active = well fitted curve in the direction sought with a large enough effect in the signal ratio in the repeat runs, not every such curve was filed as active; the % refers to the signal ratio; note: % is set by controls: 0 for no effect and ±100 for the full control effect)
How it was run: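 After overnight attachment, reporter cells received test compounds, DMSO or positive controls and were incubated 5 hr at 37 C. FRET substrate was then added for 1.5 hr at room temperature before dual-emission fluorescence reading.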

[3] = qHTS assay to identify small molecule agonists of the NFkB signaling pathway - cell viability counter screen (AID 1159515; calls by dose curve; note: % is set by controls: 0 for no effect and ±100 for the full control effect; nearly all actives have a fitted effect of over 55% in size)
How it was run: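 Using the same wells as the NFkB reporter read, ME-180 NFkB-bla cells given compounds for 5 hr were assessed for viability via CellTiter-Glo, with luminescence taken after a 30 min room-temperature incubation.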

[4] = qHTS assay to identify small molecule agonists of the endoplasmic reticulum stress response signaling pathway (AID 1159516; active = well fitted activation curve with a large enough effect in the signal ratio in the repeat runs, not every such curve was filed as active; the % refers to the signal ratio; note: % is set by controls: 0 for no effect and ±100 for the full control effect)
How it was run: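 An ESRE-bla HeLa cell assay: compounds were pin-transferred from DMSO onto overnight-plated cells and left 5 hr at 37 C. Substrate was then loaded for 2 hr at room temperature before reading fluorescence at 460 nm and 530 nm.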

[5] = qHTS assay to identify small molecule antagonists of the retinoid-related orphan receptor gamma (ROR-gamma) signaling pathway - cell viability counter screen (AID 1159520); note: % is set by controls: 0 for no effect and ±100 for the full control effect; nearly all actives have a fitted effect of over 50% in size
How it was run: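 Tet-on ROR gamma CHO cells (1,000/well) were plated 4 hr, given compounds in DMSO for 2 hr at 37 C, then induced with 1 uM final doxycycline for 16 hr. Viability was read as ATP by CellTiter-Glo luminescence after 30 min.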

[6] = target: Nuclear receptor ROR-gamma (Homo sapiens) (UniProt P51449); test: qHTS assay to identify small molecule antagonists of the retinoid-related orphan receptor gamma (ROR-gamma) signaling pathway (AID 1159521;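 note: CHO cells with doxycycline inducible ROR-gamma driving an RORE luciferase reporter; top concentration of the series differs between compounds; % is set by controls: 0 for no effect and ±100 for the full control effect; nearly all actives have a fitted effect of over 50% in size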)
How it was run: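 Luminescence readout (ONE-Glo, 30 min RT) after 16 h doxycycline induction; loss of signal scored as antagonism. CHO cells with TET-inducible RORγ and RORE-LUC reporter; compounds added 2 h before 1 uM final doxycycline.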

[7] = qHTS assay to identify small molecule agonists of the AP-1 signaling pathway - cell viability counter screen (AID 1159525; calls by dose curve; note: nearly all actives have a fitted effect of over 55% in size)
How it was run: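 ME-180 AP-1-bla, 2500 cells/well, Opti-MEM + 0.5% dialyzed FBS; overnight 37 °C; cpd 15-pt titration, 5 h 37 °C; CellTiter-Glo 30 min RT; luminescence read; normalised to TOAB and DMSO controls.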

[8] = qHTS assay to identify small molecule agonists of the AP-1 signaling pathway (AID 1159526; calls by dose curve; note: % is set by controls: 0 for no effect and ±100 for the full control effect)
[9] = target: Retinoic acid receptor RXR-alpha (Homo sapiens) (UniProt P19793); test: qHTS assay to identify small molecule agonists of the RXR signaling pathway (AID 1159527; calls by dose curve; note: % is set by controls: 0 for no effect and ±100 for the full control effect; nearly all actives have a fitted effect of over 35% in size)
Retinoic acid receptor RXR-alpha (Homo sapiens), sequence (P19793 whole entry, looked up): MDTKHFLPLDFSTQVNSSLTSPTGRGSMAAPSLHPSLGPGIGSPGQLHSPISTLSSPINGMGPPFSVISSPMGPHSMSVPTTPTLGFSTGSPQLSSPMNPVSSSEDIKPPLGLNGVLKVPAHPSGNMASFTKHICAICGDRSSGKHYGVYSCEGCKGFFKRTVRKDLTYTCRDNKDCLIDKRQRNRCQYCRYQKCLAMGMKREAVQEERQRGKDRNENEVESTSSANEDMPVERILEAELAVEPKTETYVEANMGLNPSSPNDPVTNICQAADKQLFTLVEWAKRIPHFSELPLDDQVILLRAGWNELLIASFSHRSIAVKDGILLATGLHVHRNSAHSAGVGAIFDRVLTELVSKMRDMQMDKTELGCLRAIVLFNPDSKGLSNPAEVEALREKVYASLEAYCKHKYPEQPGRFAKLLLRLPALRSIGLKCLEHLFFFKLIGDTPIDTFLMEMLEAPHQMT
How it was run: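 Agonist mode; 9-cis retinoic acid positive control. HEK 293T UAS-bla reporter cells, 2% charcoal-stripped FBS, 16 hr compound exposure at 37 C/5% CO2. LiveBLAzer B/G FRET substrate 2 hr RT; ex 405, em 460/530 nm.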

[10] = qHTS assay to identify small molecule agonists of the RXR signaling pathway - cell viability counter screen (AID 1159529); note: % is set by controls: 0 for no effect and ±100 for the full control effect; nearly all actives have a fitted effect of over 50% in size
How it was run: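 Luminescence from CellTiter-Glo (30 min, RT) measured viability in the same wells as the beta-lactamase reporter readout. Cells: GeneBLAzer RXR-alpha HEK 293T, 2% charcoal-stripped FBS. Compound exposure 16 hr, 37 C.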

[11] = qHTS assay to identify small molecule antagonists of the retinoid acid receptor (RAR) signaling pathway - cell viability counter screen (AID 1159551); note: % is set by controls: 0 for no effect and ±100 for the full control effect; nearly all actives have a fitted effect of over 35% in size
How it was run: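 Retinol-stimulated (1 uM final) C3RL4 cells, compound 6 h, 37 C; readout CellTiter-Glo luminescence (ATP) after 30 min RT incubation.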

[12] = qHTS assay to identify small molecule antagonists of the retinoic acid receptor (RAR) signaling pathway (AID 1159552)
How it was run: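 Luminescence from a RARE luciferase reporter in C3RL4 cells served as read-out. Cells received compounds together with 1 uM final retinol and incubated 6 hr at 37 C before detection reagent was added for 30 min at room temperature.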

[13] = qHTS assay to identify small molecule agonists of the retinoic acid receptor (RAR) signaling pathway (AID 1159553); conditions: C3RL4 RARE luciferase reporter, agonist, 6 h; activation: at 73.3 µM (top of the series); note: % is set by controls: 0 for no effect and ±100 for the full control effect
How it was run: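 Reporter readout comes from luciferase under RARE control in C3RL4 cells; compound exposure lasts 6 hr at 37 C in 5% CO2, and luminescence is recorded following a 30 min room-temperature incubation with reagent.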

[14] = qHTS assay to identify small molecule antagonists of the estrogen related receptor (ERR) signaling pathway from Tox21 library - cell viability counter screen (AID 1224834); note: % is set by controls: 0 for no effect and ±100 for the full control effect; nearly all actives have a fitted effect of over 30% in size
How it was run: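 After 17.5 h of compound exposure at 37 C, ERR cells are incubated with CellTiter-Fluor for 30 min and fluorescence intensity serves as the viability measure.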

[15] = target: Luciferin 4-monooxygenase (Photinus pyralis) (UniProt P08659); test: qHTS assay to identify small molecule inhibitors of firefly luciferase (AID 1224835); note: % is set by controls: 0 for no effect and ±100 for the full control effect; nearly all actives have a fitted effect of over 25% in size
Luciferin 4-monooxygenase (Photinus pyralis), sequence (P08659 whole entry, looked up): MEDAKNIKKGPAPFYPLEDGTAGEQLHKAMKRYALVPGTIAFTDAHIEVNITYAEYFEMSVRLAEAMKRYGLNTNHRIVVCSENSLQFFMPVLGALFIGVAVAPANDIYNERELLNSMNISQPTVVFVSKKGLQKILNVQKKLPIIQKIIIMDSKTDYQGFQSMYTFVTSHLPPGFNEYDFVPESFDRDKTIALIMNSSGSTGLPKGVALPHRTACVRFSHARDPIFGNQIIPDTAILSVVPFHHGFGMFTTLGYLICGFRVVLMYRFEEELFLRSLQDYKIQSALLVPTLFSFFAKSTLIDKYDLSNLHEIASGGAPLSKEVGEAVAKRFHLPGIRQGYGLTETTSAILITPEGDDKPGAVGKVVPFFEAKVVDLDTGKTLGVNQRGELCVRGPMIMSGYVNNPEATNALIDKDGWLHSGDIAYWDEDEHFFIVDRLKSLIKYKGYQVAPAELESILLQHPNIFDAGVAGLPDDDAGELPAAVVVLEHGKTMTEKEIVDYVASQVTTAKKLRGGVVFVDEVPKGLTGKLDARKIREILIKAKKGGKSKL
How it was run: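 Quantitative HTS format; KM concentrations of both substrates. Purified P. pyralis FLuc activity quantified from luminescence images.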

[16] = qHTS assay to identify small molecule agonists of the constitutive androstane receptor (CAR) signaling pathway - cell viability counter screen (AID 1224836); note: % is set by controls: 0 for no effect and ±100 for the full control effect; nearly all actives have a fitted effect of over 45% in size
How it was run: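 Viability read-out: CellTiter-Fluor fluorescence after 23 h compound exposure at 37 C/5% CO2 in double-stable HepG2-CYP2B6-hCAR cells, with PK11195 present at 0.75 uM final; compounds tested in 15-point titration.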

[17] = qHTS assay to identify small molecule antagonists of the constitutive androstane receptor (CAR) signaling pathway - cell viability counter screen (AID 1224837); note: % is set by controls: 0 for no effect and ±100 for the full control effect; nearly all actives have a fitted effect of over 45% in size
How it was run: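 Counter screen run in HepG2-CYP2B6-hCAR cells: 4 hr settle, compound titration (15 concentrations) with 50 nM CITCO, 23 hr at 37 C/5% CO2, CellTiter-Fluor fluorescence.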

[18] = target: Nuclear receptor subfamily 1 group I member 3 (Homo sapiens) (UniProt Q14994); test: qHTS assay to identify small molecule antagonists of the constitutive androstane receptor (CAR) signaling pathway (AID 1224838);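 note: HepG2 cells stably expressing hCAR with CYP2B6 luciferase reporter stimulated by CITCO; % is set by controls: 0 for no effect and ±100 for the full control effect; nearly all actives have a fitted effect of over 40% in size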
Nuclear receptor subfamily 1 group I member 3 (Homo sapiens), sequence (Q14994 whole entry, looked up): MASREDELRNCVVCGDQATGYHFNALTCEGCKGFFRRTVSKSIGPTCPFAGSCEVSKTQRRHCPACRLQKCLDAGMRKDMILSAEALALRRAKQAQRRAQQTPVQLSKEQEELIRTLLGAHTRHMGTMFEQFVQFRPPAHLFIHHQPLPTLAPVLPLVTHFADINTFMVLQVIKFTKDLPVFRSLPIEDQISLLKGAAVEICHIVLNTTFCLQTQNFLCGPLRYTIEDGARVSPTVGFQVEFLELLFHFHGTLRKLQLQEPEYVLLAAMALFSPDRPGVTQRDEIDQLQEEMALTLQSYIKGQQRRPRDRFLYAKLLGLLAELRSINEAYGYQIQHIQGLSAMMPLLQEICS
How it was run: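 Cell line: HepG2 double-stable for hCAR and CYP2B6-2.2kb reporter. Agonist: CITCO, 50 nM final. Compounds: 15 concentrations, 24 h, 37 C. Detection: ONE-Glo luminescence.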

[19] = qHTS assay to identify small molecule antagonists of the vitamin D receptor (VDR) signaling pathway - cell viability counter screen (AID 743225)
How it was run: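 Viability counter screen run in the same wells as the beta-lactamase reporter assay: HEK 293T VDR-UAS-bla cells, 16 h compound exposure at 37C with 3 nM (final) 1-alpha,25-dihydroxyvitamin D3. CellTiter-Glo luminescence, 30 min, room temperature.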

[20] = qHTS assay to identify small molecule agonists of the endoplasmic reticulum stress response signaling pathway - cell viability counter screen (AID 1159517; calls by dose curve)
How it was run: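 Luminescence readout: CellTiter-Glo, 30 min RT, same wells as the ESRE-bla reporter read. HeLa ESRE-bla, 1,500 cells/well, o/n 37 C; cpd 5 hr 37 C/5% CO2.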

CN(C)CCCNCCC#N
inactive: outcome [1] | outcome [2] | outcome [3] | outcome [4] | outcome [5] | outcome [6] | outcome [7] | outcome [8] | Potency [9] | outcome [10] | outcome [11] | Potency [12] | Potency [13] | Potency [14] | Potency [15] | outcome [16] | Potency [17] | Potency [18]

Cc1c(C(C)C)c(=O)n(-c2ccccc2)n1C
inactive: outcome [1] | outcome [2] | outcome [3] | outcome [4] | outcome [5] | outcome [6] | outcome [7] | outcome [8] | Potency [9] | outcome [10] | outcome [11] | Potency [12] | Potency [13] | Potency [15] | outcome [16] | Potency [17] | Potency [18]

Cc1cccc(C(=O)O)c1[N+](=O)[O-]
inactive: outcome [1] | outcome [19] | outcome [2] | outcome [3] | outcome [4] | outcome [5] | outcome [6] | outcome [7] | outcome [8] | Potency [9] | outcome [10] | outcome [11] | Potency [12] | Potency [13] | Potency [14] | outcome [16] | Potency [17] | Potency [18]

Nc1ccc(S(=O)(=O)Nc2ccccn2)cc1
inactive: outcome [1] | outcome [19] | outcome [2] | outcome [3] | outcome [4] | outcome [5] | outcome [6] | outcome [8] | Potency [9] | outcome [10] | outcome [11] | Potency [12] | Potency [13] | Potency [14] | outcome [16] | Potency [17]

Cc1nc(C)nc(N2C[C@@H](C)N(c3ccnc([C@@H](C)O)n3)[C@@H](C)C2)n1
inactive: outcome [1] | outcome [19] | outcome [2] | outcome [3] | outcome [4] | outcome [20] | outcome [5] | outcome [6] | outcome [8] | Potency [9] | outcome [10] | outcome [11] | Potency [12] | Potency [13] | Potency [15] | outcome [16] | Potency [17]

CCN(CCC#N)c1ccccc1
inactive: outcome [1] | outcome [19] | outcome [2] | outcome [3] | outcome [4] | outcome [20] | outcome [5] | outcome [6] | outcome [8] | Potency [9] | outcome [10] | outcome [11] | Potency [12] | Potency [14] | Potency [15] | outcome [16] | Potency [17] | Potency [18]

CC(C)(CO)[C@@H](O)C(=O)NCCCO
inactive: outcome [1] | outcome [19] | outcome [2] | outcome [3] | outcome [4] | outcome [5] | outcome [6] | outcome [7] | outcome [8] | Potency [9] | outcome [10] | outcome [11] | Potency [12] | Potency [13] | Potency [14] | Potency [15] | outcome [16] | Potency [17]

CCC1Nc2cc(Cl)c(S(N)(=O)=O)cc2S(=O)(=O)N1 (stereo not drawn)
inactive: outcome [1] | outcome [19] | outcome [2] | outcome [3] | outcome [4] | outcome [5] | outcome [6] | outcome [7] | outcome [8] | Potency [9] | outcome [10] | outcome [11] | Potency [12] | Potency [13] | Potency [14] | outcome [16] | Potency [17]

O=C(CN1CCN(Cc2ccc3c(c2)OCO3)CC1)N1c2ccccc2Sc2ccccc21
inactive: outcome [1] | outcome [19] | outcome [2] | outcome [3] | outcome [4] | outcome [20] | outcome [5] | outcome [6] | outcome [8] | Potency [9] | outcome [10] | outcome [11] | Potency [12] | Potency [13] | Potency [15] | outcome [16] | Potency [18]

COc1ccc(NS(=O)(=O)c2ccc(N)cc2)nn1
inactive: outcome [1] | outcome [19] | outcome [2] | outcome [3] | outcome [4] | outcome [5] | outcome [6] | outcome [8] | Potency [9] | outcome [10] | outcome [11] | Potency [12] | Potency [13] | Potency [14] | Potency [15] | outcome [16]

CCCCC(CC)COC(=O)c1ccccc1 (stereo not drawn)
inactive: outcome [1] | outcome [19] | outcome [2] | outcome [3] | outcome [4] | outcome [5] | outcome [6] | outcome [7] | outcome [8] | Potency [9] | outcome [10] | outcome [11] | Potency [12] | Potency [14] | Potency [15] | outcome [16] | Potency [17] | Potency [18]

O=C(Nc1cccc(C2=NCCN2)c1)Nc1cccc(C2=NCCN2)c1
inactive: outcome [1] | outcome [2] | outcome [3] | outcome [4] | activity, negative = cytotoxicity [5] 4.97% [at 19 µM] | activity change, negative = inhibition [6] -4.66% [at 19 µM] | viability change, negative = cytotoxic [7] 3.95% [at 15.8 µM] | activation [8] -8.47% [at 15.8 µM] | activation [9] 1.97% [at 15.8 µM] | activity change, negative = cytotoxicity [10] 12.6% [at 15.8 µM] | activity change, negative = cytotoxicity [11] 1.4% [at 19 µM] | activity, negative = inhibition [12] 6.53% [at 19 µM] | Potency [13] | viability change, negative = cytotoxic [14] 1.33% [at 19 µM] | activity change, negative = inhibition [15] -1.49% [at 23.6 µM] | viability change, negative = cytotoxic [16] 0.131% [at 19 µM] | activity change, negative = cytotoxicity [17] 1.51% [at 19 µM]

O=C1OC(=O)c2ccccc21
inactive: outcome [1] | outcome [2] | outcome [3] | outcome [4] | outcome [5] | outcome [6] | outcome [7] | outcome [8] | Potency [9] | outcome [10] | outcome [11] | Potency [12] | Potency [13] | Potency [14] | Potency [15] | outcome [16]

CC(=O)OC(C(=O)c1ccccc1)c1ccccc1 (stereo not drawn)
inactive: outcome [1] | outcome [19] | outcome [2] | outcome [3] | outcome [4] | outcome [5] | outcome [6] | outcome [7] | outcome [8] | Potency [9] | outcome [10] | outcome [11] | Potency [12] | Potency [13] | Potency [14] | Potency [15] | outcome [16] | Potency [17] | Potency [18]

C1CCN2C[C@@H]3C[C@@H](CN4CCCC[C@@H]34)[C@H]2C1
inactive: outcome [1] | outcome [19] | outcome [2] | outcome [4] | outcome [20] | outcome [5] | outcome [6] | outcome [7] | outcome [8] | Potency [9] | outcome [10] | outcome [11] | Potency [12] | Potency [13] | Potency [14] | Potency [15] | outcome [16] | Potency [17] | Potency [18]

CCOC(=O)C(=O)c1csc(NC=O)n1
inactive: outcome [1] | outcome [19] | outcome [2] | outcome [3] | outcome [20] | outcome [5] | outcome [6] | outcome [7] | outcome [8] | Potency [9] | outcome [10] | outcome [11] | Potency [12] | Potency [14] | Potency [15] | outcome [16] | Potency [17]
